Test results: PubChem BioAssay (Tox21)
Activity calls are given as the source filed them. A call without a number means that no potency is given here. Calls come from the whole dose curve.

Experiment: G protein-coupled receptor (GPCR) small molecule agonists, calcium flux assay: HEK293 wild type cell line counter screen (AID 1920065)
Details: HEK293 WT calcium flux, fluorescence, agonist mode; series mostly up to 57.6 µM
Source text: U.S. Tox21 Program National Center for Advancing Translational Sciences [NCATS] Division of Preclinical Innovation [DPI] U.S. Environmental Protection Agency [EPA] National Institutes of Environmental Health Sciences [NIEHS] National Toxicology Program [NTP] U.S. Food and Drug Administration [FDA] Assay overview: The increased intracellular calcium release that occurred upon G protein-coupled receptor (GPCR) activation led to the frequent use of calcium flux assays to detect GPCR activation. For the purpose of studying and screening compounds that may activate GPCR, receptor-overexpressing models were typically generated using Hek293 wild-type (WT) cells. In order to eliminate the compounds that may have induced calcium release for non-specific activation, a counter-assay utilizing calcium flux on Hek293 WT cells was performed. The data were formulated in order to serve as a control for any calcium flux detection utilizing Hek293 cells with either GPCR overexpression or gene modification. The procurement of Hek293 WT cells from ATCC. Fluorescence intensity can be utilized to determine the activation of the compound in a calcium flux assay. As a counter control, this cell line was utilized to screen the Tox21 10K compound library.
Assay Protocol Summary: Hek293 cells were dispensed at 1500cells/4uL/well in 1536-well black wall/clear bottom plates using a multidrop dispenser. After the assay plates were incubated at a 37 C/5% CO2 incubator for 18 hours, 4 uL of Calcium Dye Solution was added to each well. The plates were incubated at 37 C for 1 hour. For agonist mode, 23 nL of compounds dissolved in DMSO, positive control (ATP) or DMSO only was transferred to the assay plate by a pin tool station. The fluorescence intensity in the plates was measured using FDSS 7000EX kinetic plate reader with a filter set of Ex/Em=480/540 for 3 min at 1 sec intervals. Each test compound was measured at 15 concentrations and in triplicates.
With COc1nn(C(=O)NS(=O)(=O)c2ccccc2OC(F)(F)F)c(=O)n1C the Potency was “inactive”.
For COC1=CC(=O)O[C@@H](/C=C/c2ccccc2)C1, the Potency was “inactive”.
With C[C@H]1CCC[C@H](O)CCCCCc2cc(O)cc(O)c2C(=O)O1 the Potency was “inactive”.
With COC(=O)COc1ccc(Cl)cc1Cl the Potency was “inactive”.
In the case of CCCCCCCCCCCCN(C)C, the Potency is reported as “inactive”.
With CC(C)=CC1C(C(=O)OC(C#N)c2cccc(Oc3ccccc3)c2)C1(C)C (stereo not given) the Potency was “inactive”.
In the case of Clc1cc2c(cc1Cl)Oc1cc(Cl)c(Cl)cc1O2, the activation is reported as 0.634% [at 0.217 µM] (inactive).
In the case of C1CCNCC1, the Potency is reported as “inactive”.
For S=C=Nc1ccccc1, the Potency was “inactive”.
In the case of O=CCCl, the Potency is reported as “inactive”.
For COc1ccc(C(=O)c2c(C)n(CCN3CCOCC3)c3ccccc23)cc1, the Potency was “inactive”.
With C/C=C/C=O the Potency was “inactive”.
In the case of CC1=C(C(=O)Nc2ccccc2)S(=O)(=O)CCO1, the Potency is reported as “inactive”.
With CCC1(C2=NCCN2)Cc2ccccc2O1 (stereo not given) the Potency was “inactive”.
In the case of CCOP(=O)(OCC)Oc1nc(Cl)c(Cl)cc1Cl, the Potency is reported as “inactive”.
For ClC(Cl)C(Cl)(Cl)Cl, the Potency was “inactive”.
In the case of CNC(=O)Oc1cc(C)c(N(C)C)c(C)c1, the Potency is reported as “inactive”.
For CCOC(=O)c1cn2nc(OP(=S)(OCC)OCC)cc2nc1C, the Potency was “inactive”.
For C=C(C)CN(CC)c1c([N+](=O)[O-])cc(C(F)(F)F)cc1[N+](=O)[O-], the Potency was “inactive”.
With CC1(C)C(C(=O)OC(C#N)c2cccc(Oc3ccccc3)c2)C1(C)C (stereo not given) the Potency was “inactive”.
In the case of CC(C)=CCOc1c2occc2cc2ccc(=O)oc12, the Potency is reported as “inactive”.
In the case of Oc1ccc(C2(c3ccc(O)cc3)c3ccccc3-c3ccccc32)cc1, the Potency is reported as “inactive”.
In the case of CCSC(=O)N(CC)C1CCCCC1, the Potency is reported as “inactive”.
With CC(O)C#N (stereo not given) the Potency was “inactive”.
With [C-]1=CC=CC1.[Cl][Zr+2][Cl].c1cc[cH-]c1 the Potency was “inactive”.
With CSC(C)(C)/C=N/O the Potency was “inactive”.
With CC(C)(C)C(=O)C(Oc1ccc(Cl)cc1)n1cncn1 (stereo not given) the Potency was “inactive”.
For O=[N+]([O-])c1ccc(Cl)c(Cl)c1Cl, the Potency was “inactive”.
For O=C1c2ccccc2C(=O)C1C(=O)C(c1ccccc1)c1ccc(Cl)cc1 (stereo not given), the Potency was “inactive”.
For CCOc1cc(OP(=S)(OC)OC)nc(CC)n1, the Potency was “inactive”.
With N#CCCSCCC#N the Potency was “inactive”.
For O=C1C=CC(=O)c2ccccc21, the Potency was “inactive”.
For C[C@]12CC[C@H]3[C@@H](CCC4=CC(=O)CC[C@@]43C)[C@@H]1CC[C@@H]2O, the Potency was “inactive”.
With C[C@@H](N)[C@@H](O)c1ccccc1 the Potency was “inactive”.
For Oc1cccc(-c2ccccc2)c1, the Potency was “inactive”.
For COP(=O)(OC)Oc1ccc([N+](=O)[O-])cc1, the Potency was “inactive”.
With CC(C)(C)C(O)/C(=C\c1ccc(Cl)cc1Cl)n1cncn1 (stereo not given) the Potency was “inactive”.
In the case of CCN(CC)C(C)C(=O)c1ccccc1 (stereo not given), the Potency is reported as “inactive”.
With OCC(c1ccc(Cl)cc1)c1ccc(Cl)cc1 the Potency was “inactive”.
For Cc1c(COC(=O)[C@@H]2[C@H](/C=C(\Cl)C(F)(F)F)C2(C)C)cccc1-c1ccccc1, the Potency was “inactive”.
